Compound activity as filed in PubChem.
tim10-1 inh: inhibits growth of tim10-1 mutant yeast | S. cerevisiae tim10-1 ts strain growth, BacTiter-Glo, 24 h | inhibition, % at 20 µM | hit rate 2.2% among 330,000 | AID 463190;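 active means inhibition of at least 40%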;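 further: mutant grown at 25 °C; 0% = DMSO wells with yeast and 100% = wells holding no yeast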
NALP3 yeast inh: inhibitors of NALP3 inflammasome in yeast | Yeast reconstituted NLRP3/ASC/caspase-1, beta-gal luminescence, 24 h | inhibition, % at 10 µM | hit rate 0.39% among 330,000;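 active means inhibition of 50% or more; inactive means inhibition below 50%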;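 further: plate controls were induced DMSO wells for no effect and uninduced yeast grown without galactose for full effect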
tim23-1 inh: inhibits growth of tim23-1 mutant yeast; S. cerevisiae tim23-1 growth, BacTiter-Glo luminescence, 24 h; inhibition, % at 20 µM; hit rate 1.3% among 330,000; AID 463212;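 active means growth inhibition of the mutant yeast at or above 50%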;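 further: temperature-sensitive mutant grown at 25 °C; plate controls were DMSO-treated mutant yeast for no effect and medium wells lacking yeast for full effect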
TIM10 inh: growth inhibitors of TIM10 yeast strain. hit rate 1.4% among 330,000. S. cerevisiae TIM10 strain growth, BacTiter-Glo luminescence, 24 h. inhibition, % at 10 µM;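 active means inhibition of 40% or more at the single tested concentration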;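 further: wild-type TIM10 isogenic control strain grown at permissive 25 °C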
NALP1 inh: inhibitors of NALP1 inflammasome in yeast; S. cerevisiae NALP1/ASC/caspase-1 growth, X-gal OD620, 72 h; inhibition, % at 10 µM; hit rate 0.61% among 280,000; AID 2071; in the data active means inhibition mostly above about 24%, no sharp cut-off; inactive means mostly below about 32%
PfHsp90 set2: reduces growth (ATP signal) of yeast expressing P. falciparum Hsp90; S. cerevisiae expressing PfHsp90, BacTiter-Glo ATP, 48 h; yeast lacking PDR1 and PDR3 efflux regulators; inhibition, % at 9.4 µM; hit rate 0.32% among 310,000; AID 504621;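 active means every replicate shows inhibition above about 80%, whatever the replicate mean, limit read from the data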;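 further: 0% = DMSO neutral controls and 100% = 20 µM radicicol positive controls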
The depositor's hits bear a star; . = no result given. In the library only some 4.2% were active in any assay of this set; here they are far more common.

SMILES | tim10-1 inh | NALP3 yeast inh | tim23-1 inh | TIM10 inh | NALP1 inh | PfHsp90 set2
O=C(Cc1csc(Nc2nc(=S)[nH]c3ccccc23)n1)NCc1ccccc1Cl | 29 | 14 | 4 | 3 | 14 | -13
COC(=O)C1=C(C(=O)OC)[C@@H]2N(Cc3ccccc3)c3ccccc3[C@@]23C[C@@H](C(=O)OC)N=C3N1 | -15 | 14 | 0 | 2 | . | .
O=C(/C=C/c1ccccc1)CCN1CCCCC1 | . | . | . | . | . | 117*
CCCCCCC(C)OC(=O)c1ccccc1C(=O)O (stereo not given) | -2 | 14 | 2 | 5 | 23 | -3
Cc1cc(C)c(OCC(=O)Nc2ccc(NC(=O)c3ccco3)cc2)c([N+](=O)[O-])c1 | . | . | . | . | 22 | -16
CCOC(=O)C1CCN(S(=O)(=O)c2ccc3[nH]c(=O)oc3c2)CC1 | -16 | 9 | -6 | -3 | 40* | -1
c1ccc(N2CCN(c3cnc4ccccc4n3)CC2)cc1 | -5 | 36 | 12 | -3 | 39* | 3
O=C(Oc1oc(-c2ccco2)nc1C=Nc1ccccc1)c1ccoc1 | 18 | -2 | 10 | -2 | -6 | 6
CCCCn1c(NC(=O)c2ccccc2Cl)c(C#N)c2nc3ccccc3nc21 | 26 | 2 | 42 | 26 | 21 | 78*
CN(C)/C=C/C(=O)c1ccc(N2CCN(c3ncc(C(F)(F)F)cc3Cl)CC2)cc1 | 21 | 11 | 41 | 17 | 5 | 109*
CCCOc1ccc2oc(=O)c3c(c2c1)CCCN3C(=O)CN1CCN(C(=O)c2ccco2)CC1 | 23 | -3 | 23 | 16 | 1 | .
N=c1c2c(ncn1Cc1ccco1)Oc1ccc3ccccc3c1C2c1ccccc1 (stereo not given) | 21 | 26 | 15 | 40 | 57* | -33
Cc1ccccc1OC(C)C(=O)N1CCN(c2ccccn2)CC1 (stereo not given) | 23 | 6 | 32 | 16 | 32* | 8
Cc1ccc(S(=O)(=O)c2cc3c(=O)n4ccccc4nc3n(CCc3ccccc3)c2=N)cc1 | 8 | -6 | 9 | 2 | 32* | 9
Cc1cccc(N/C=C/c2onc(C)c2[N+](=O)[O-])c1 | 13 | 16 | 1 | 5 | 15 | 7
CCOc1ccc(-n2c(C)nc3cc(C(=O)NCCCN4CCOCC4)ccc32)cc1 | 6 | 20 | -19 | -1 | 26* | 3
O=C(CSc1nnc(COc2ccccc2)o1)N1CCOCC1 | 9 | -3 | -1 | 5 | 0 | -29
O=C(NCC1CCCO1)/C(=C/c1cn(-c2ccccc2)nc1-c1cccnc1)NC(=O)c1ccccc1 (stereo not given) | -1 | 8 | 8 | 5 | 9 | -10
Cc1cc(/N=C/C=C2/N(C)c3ccccc3C2(C)C)n(CCC#N)n1 | . | . | . | . | . | 0
CN(CC(=O)NC(=O)NCc1ccccc1)CC(=O)Nc1ccc(Cl)c(Cl)c1 | -15 | 2 | 26 | 6 | . | 2
Cc1cccc(-c2nc(Nc3ccc(N4CCOCC4)cc3)c3ccccc3n2)c1 | 27 | 25 | 32 | 6 | 25 | 12
COc1cccc(/C=N/Nc2ccc([N+](=O)[O-])cn2)c1O | 9 | 37 | 40 | 24 | 20 | 94*
CCN1C(=O)/C(=C/N(C)C)c2ccccc21 | 15 | 4 | -2 | -11 | 25 | .
S=c1nc(C23CC4CC(CC(C4)C2)C3)[nH][nH]1 | 13 | 5 | 11 | 6 | . | 7
Cc1ccc(N=C(NO)c2nonc2N)c(C)c1 | 25 | -7 | 9 | 4 | 23 | 9
SMILES | tim10-1 inh | NALP3 yeast inh | tim23-1 inh | TIM10 inh | NALP1 inh | PfHsp90 set2
CCCc1cc(=O)oc2cc(C)cc(OCC(=O)NCCCN3CCOCC3)c12 | -9 | -2 | 6 | 3 | 32 | 13
COCc1nnc(NC(=O)C2CC(=O)N(C3CCCC3)C2)s1 (stereo not given) | -10 | 13 | 6 | 0 | 6 | 7
O=[N+]([O-])c1cccc(C=NNc2ccc3ccccc3n2)c1O | . | . | . | . | . | 137*
O=C(Cn1ncc2c([nH]c3ccccc32)c1=O)NCC1CCN(Cc2ccc(F)cc2)CC1 | 9 | 7 | 2 | -6 | 29* | 22
COc1ccc(OC)c(C(=O)CN2C(=O)C(=O)N(C3CCCC3)C2=O)c1 | 4 | -1 | 2 | -13 | . | .
CCN(CCn1cccn1)Cc1c(C(=O)N2C[C@@H](C)O[C@@H](C)C2)nc2ccc(Cl)cn12 | 0 | 2 | 5 | 13 | 3 | -3
NC(=O)c1c(NC(=O)CN2C(=O)NC(Cc3ccccc3)C2=O)sc2c1CCC2 (stereo not given) | 8 | 1 | 6 | -1 | 42* | 12
CC(OC(=O)CCC(=O)N1CCN(S(=O)(=O)c2ccc3ccccc3c2)CC1)C(=O)NC(N)=O (stereo not given) | -7 | -3 | -3 | 14 | 8 | 5
O=C(CCC(=O)c1cccs1)OCc1ccc([N+](=O)[O-])cc1 | 12 | 7 | 21 | 2 | . | -20
Cc1cc(F)ccc1NC(=O)C1CSC2(C)CCC(=O)N12 (stereo not given) | 5 | 11 | 8 | -9 | . | .
Cc1c(O)nc(SCC(=O)Nc2nccs2)n(-c2ccccc2F)c1=O | 5 | 7 | 15 | 9 | 41* | -3
CCc1nnc(NC(=O)C2COc3ccccc3O2)s1 (stereo not given) | 22 | 10 | 28 | 9 | 24 | 18
O=C(CN1C(=O)NC2(CCCCC2)C1=O)NCc1cccs1 | 2 | 5 | -2 | 4 | 18 | -6
C/C(=N\NC(=O)c1cc2ccccc2cc1O)c1cc2ccccc2o1 | 0 | 5 | 21 | 3 | 1 | 0
CCOc1ccc(CCNC(=O)C2CCN(c3nnc(-n4cccc4)s3)CC2)cc1 | -4 | 11 | -5 | -5 | 42* | -6
COc1cccc(C2c3c(C)nn(-c4ccc([N+](=O)[O-])cc4)c3N=C3C(=O)Nc4ccccc4N32)c1 (stereo not given) | -21 | 17 | 2 | 18 | 30* | 7
COc1cccc(-c2nnc3sc(C4CCCCC4)nn23)c1 | 25 | -15 | 40 | 1 | 37* | -7
COc1ccc(C(=O)Nc2nc3ccccc3[nH]2)cc1OC | 15 | 9 | 1 | -3 | 2 | -7
COCCNC(=S)NNC(=O)c1ccc(-n2cnnn2)cc1 | 6 | 2 | 6 | 6 | -13 | -4
CC(=O)c1c(N2CCCC2)nc(=S)n(-c2ccccc2)c1C | -5 | 20 | 6 | -11 | 38* | -10
CCC(C)[C@@H](NC(=O)OC(C)(C)C)c1nnc(S(=O)(=O)Cc2cccc(C)c2)o1 (stereo not given in full) | . | . | . | . | -8 | 121*
Cc1nc(NC2=NCN(Cc3cccnc3)CN2)nc2ccccc12 | . | . | . | . | -21 | -6
Cc1cccnc1NC(=O)CCNC(=O)c1ccccc1Cl | -15 | 1 | -13 | -4 | 2 | -7
CN(C)CCC1c2ccc(Cl)cc2CCc2cccnc21 (stereo not given) (tested in a mixture with another compound) | 16 | 9 | -9 | -17 | 40* | 0
O=C(/C=C/c1ccc(O)c([N+](=O)[O-])c1)c1ccc2ccccc2c1 | 12 | 13 | 11 | 0 | 11 | -19
Cc1ccccc1NC(=S)N(Cc1cccs1)C1CCCC1 | 35 | -2 | 35 | 15 | 5 | -5
Cc1cccc2cc(CN(Cc3nnnn3C3CCCCC3)C3CCCC3)c3nnnn3c12 | -40 | 3 | -49 | -10 | -3 | 105*
